“And” between values parts separate entries of the source, which are not always exact repeats. Equal values may be shown once. Inconclusive results are not listed. The source made the active and inactive calls. Unless noted, calls follow the shape of the dose curve; as a rule, active = well fitted curve in the direction sought with a large enough effect in the repeat runs; inconclusive = weak or mixed curves; inactive = no such curve, though single readings can be large; an effect the other way counts as inactive or inconclusive.
Columns and labels:
[1] = Human pregnane X receptor (PXR) small molecule agonists, qHTS cell viability counter screen (AID 1346977); also: nearly all actives have a fitted effect of over 50% in size; also: potency is read from the fitted curve at half-maximal effect
How it was run: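 Same-well viability read: CellTiter-Fluor added after 23 hr compound exposure, fluorescence measured 1 hr later. Cells were PXR-Luc HepG2 seeded at 2,000/well in 5% charcoal-stripped FBS medium, rested 5 hr before dosing at 37 C.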

[2] = Caspase-3/7 induction in CHO-K1 cells by small molecules, qHTS cell viability counter screen (AID 1346979); also: nearly all actives have a fitted effect of over 35% in size; also: potency is read from the fitted curve at half-maximal effect
How it was run: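 Cytotoxicity counter screen: CellTiter-Fluor added to compound-treated wild-type CHO-K1 cells at 16 h (37C, 5% CO2), fluorescence measured 1 h later; same wells as caspase-3/7 measurement.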

[3] = Caspase-3/7 induction in HepG2 cells by small molecules, qHTS cell viability counter screen (AID 1346981); also: nearly all actives have a fitted effect of over 30% in size; also: potency is read from the fitted curve at half-maximal effect; as to activity change, negative = cytotoxicity: series mostly up to about 92 µM
How it was run: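 Cell viability is measured as a cytotoxicity counter screen alongside the Caspase-Glo 3/7 readout in identical wells. Wild-type HepG2 cells are treated with test compounds for 16 hr at 37 C before CellTiter-Fluor addition and a 1-hr incubation.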

[4] = target: Acetylcholinesterase (Homo sapiens) (UniProt P22303); test: Acetylcholinesterase (AChE) small molecule antagonists: colormetric cell-based qHTS assay (AID 1347395; calls by dose curve; also: nearly all actives have a fitted effect of over 30% in size; also: potency is read from the fitted curve at half-maximal effect)
How it was run: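 Colorimetric readout: DTNB quantifies thiocholine from acetylthiocholine hydrolysed by endogenous AChE of SH-SY5Y cells (2,000/well, plated overnight). Compound pretreatment 30 min, substrate incubation 90 min, both 37 C.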

[5] = Caspase-3/7 induction in CHO-K1 cells by small molecules, qHTS assay (AID 1346980); also: nearly all actives have a fitted effect of over 15% in size; also: potency is read from the fitted curve at half-maximal effect
How it was run: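 Wild-type cells were seeded at 1,500 per well and settled 5 hr at 37 C, 5% CO2, then exposed to DMSO-dissolved compounds for 17 hr. Caspase-Glo 3/7 reagent was added, and luminescence was read after 30min at room temperature.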

[6] = Caspase-3/7 induction in HepG2 cells by small molecules, qHTS assay (AID 1346978); also: nearly all actives have a fitted effect of over 15% in size; also: potency is read from the fitted curve at half-maximal effect
How it was run: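 Wild-type HepG2 cells (2,000/well) were settled 5 h at 37 C, 5% CO2, then exposed to compounds in DMSO for 17 h. Caspase-3/7 activity was read by luminescence 30 min after adding Caspase-Glo 3/7 reagent at room temperature.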

[7] = target: Nuclear receptor subfamily 1 group I member 2 (Homo sapiens) (UniProt O75469); test: Human pregnane X receptor (PXR) small molecule agonists, qHTS assay (AID 1346982); also: nearly all actives have a fitted effect of over 35% in size; also: potency is read from the fitted curve at half-maximal effect
How it was run: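 Cells: HepG2 stably carrying PXR-Luc. Medium held 5% charcoal-stripped FBS. Compounds in DMSO added after 5 hr plating, incubated 24 hr, then luminescence quantified with ONE-Glo.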

[8] = target: Nuclear receptor subfamily 1 group I member 2 (Rattus norvegicus) (UniProt Q9R1A7); test: Rat pregnane X receptor (rPXR) activation by small molecules, qHTS assay (AID 1346983); conditions: rPXR luciferase reporter cells, One-Glo luminescence, 24 h; max activation: hits give high values; also: nearly all actives have a fitted effect of over 20% in size; also: potency is read from the fitted curve at half-maximal effect
How it was run: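 Cell-based rPXR luciferase reporter assay, 2,000 cells per well, rested 5hr at 37 C before compound addition in DMSO, then 24 hr at 37 C. One-Glo reagent was added and luminescence read after 30 min at room temperature.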

[9] = target: Nuclear receptor subfamily 1 group I member 2 (Homo sapiens) (UniProt O75469); test: CYP3A4 induction through human pregnane X receptor (PXR) by small molecules, qHTS assay (AID 1346984); also: nearly all actives have a fitted effect of over 40% in size
How it was run: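 Quantitative HTS in DPX-2 cells, i.e. HepG2 transfected with PXR response element and CYP3A4-promoter luciferase. Compounds in DMSO incubated 24hr at 37C; then P450-Glo CYP3A4 substrate, 3uM final, 3hr; One-Glo luminescence.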

[10] = target: Nuclear receptor subfamily 1 group I member 2 (Homo sapiens) (UniProt O75469); test: Human pregnane X receptor (PXR) activation by small molecules, qHTS assay (AID 1346985); also: nearly all actives have a fitted effect of over 40% in size; also: potency is read from the fitted curve at half-maximal effect
How it was run: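 DPX-2 cells (HepG2 co-transfected with a PXR response element and a CYP3A4-promoter luciferase construct) were seeded at 2,000 per well, rested 5 hr at 37C, then exposed to DMSO-dissolved compounds for 24 hr. Activation was read as luciferase luminescence.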
% is scaled to controls: 0 for no effect and ±100 for the full control effect.

Sequence of Nuclear receptor subfamily 1 group I member 2 (Rattus norvegicus) (Q9R1A7 whole entry, looked up): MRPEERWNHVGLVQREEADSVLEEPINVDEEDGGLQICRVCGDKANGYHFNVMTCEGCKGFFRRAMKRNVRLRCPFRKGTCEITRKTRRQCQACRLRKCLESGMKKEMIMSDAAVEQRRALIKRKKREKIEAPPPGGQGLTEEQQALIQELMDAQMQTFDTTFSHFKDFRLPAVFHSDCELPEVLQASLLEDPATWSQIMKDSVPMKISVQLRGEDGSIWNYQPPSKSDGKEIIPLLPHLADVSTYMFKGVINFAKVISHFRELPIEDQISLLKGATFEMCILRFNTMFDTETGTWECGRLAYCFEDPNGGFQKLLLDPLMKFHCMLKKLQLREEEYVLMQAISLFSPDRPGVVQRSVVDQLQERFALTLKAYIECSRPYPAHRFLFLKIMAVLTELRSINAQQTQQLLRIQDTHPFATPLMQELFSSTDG
Sequence of Acetylcholinesterase (Homo sapiens) (P22303 whole entry, looked up): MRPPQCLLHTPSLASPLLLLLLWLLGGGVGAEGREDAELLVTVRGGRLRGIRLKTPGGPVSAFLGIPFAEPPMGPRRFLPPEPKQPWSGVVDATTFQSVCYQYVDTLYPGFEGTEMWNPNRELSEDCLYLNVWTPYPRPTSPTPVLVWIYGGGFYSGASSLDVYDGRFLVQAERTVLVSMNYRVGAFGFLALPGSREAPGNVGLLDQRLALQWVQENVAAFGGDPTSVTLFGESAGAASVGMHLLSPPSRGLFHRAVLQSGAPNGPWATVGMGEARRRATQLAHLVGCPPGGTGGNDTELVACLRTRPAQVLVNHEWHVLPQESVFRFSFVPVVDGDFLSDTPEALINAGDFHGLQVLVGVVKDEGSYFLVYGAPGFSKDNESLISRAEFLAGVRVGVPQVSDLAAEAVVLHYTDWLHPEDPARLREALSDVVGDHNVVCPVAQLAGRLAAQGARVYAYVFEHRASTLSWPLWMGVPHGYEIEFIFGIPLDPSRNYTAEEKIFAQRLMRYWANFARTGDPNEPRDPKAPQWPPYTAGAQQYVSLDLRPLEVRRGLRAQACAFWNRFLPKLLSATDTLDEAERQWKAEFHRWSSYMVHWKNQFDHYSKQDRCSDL
Sequence of Nuclear receptor subfamily 1 group I member 2 (Homo sapiens) (O75469 whole entry, looked up): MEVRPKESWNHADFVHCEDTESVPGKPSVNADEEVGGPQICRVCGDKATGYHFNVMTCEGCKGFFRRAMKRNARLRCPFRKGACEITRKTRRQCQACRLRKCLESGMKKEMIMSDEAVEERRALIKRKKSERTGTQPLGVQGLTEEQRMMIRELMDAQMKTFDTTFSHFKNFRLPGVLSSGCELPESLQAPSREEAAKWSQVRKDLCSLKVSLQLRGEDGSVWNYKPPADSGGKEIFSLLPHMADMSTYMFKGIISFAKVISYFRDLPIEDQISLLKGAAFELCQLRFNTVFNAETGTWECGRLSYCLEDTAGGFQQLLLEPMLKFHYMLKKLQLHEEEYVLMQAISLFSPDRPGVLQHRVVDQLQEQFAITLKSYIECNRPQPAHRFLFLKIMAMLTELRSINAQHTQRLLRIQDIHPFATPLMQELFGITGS

CCN1CCC2(CC1)COc1cc3c(cc12)N(C(=O)c1ccc(-c2ccc(-c4nnc(C)o4)cc2C)cc1)CC3
active: Potency [1] 15.9 µM | Potency [2] 25.2 µM | Potency [3] 50.2 µM | Potency [4] 29.3 µM

CCC(C)c1cccc(C(C)CC)c1O (stereo unspecified)
inactive: Potency [1] | Potency [5] | Potency [3] | Potency [4]

O=C1C(Cl)=C(Cl)C(=O)C(Cl)=C1Cl
inactive: Potency [6] | Potency [5]
active: Potency [2] 24.2 µM and 24.3 µM | Potency [3] 54.3 µM

O=[N+]([O-])[O-].[Tl+]
inactive: Potency [6] | Potency [5]
active: Potency [2] 61.6 µM

CCOP(=O)(OCC)Oc1cc(C)nc(C(C)C)n1
inactive: Potency [1] | Potency [6] | Potency [5] | Potency [3]
active: Potency [4] 0.142 µM

BrCCCBr
inactive: Potency [1] | Potency [6] | Potency [5] | Potency [3] | Potency [4]

COc1ccc(Cc2nccc3cc(OC)c(OC)cc23)cc1OC
active: Potency [1] 9.44 µM | Potency [7] 16.8 µM
inactive: Potency [6] | Potency [5] | max activation [8] -16.6% | Potency [9] | Potency [10]

CCC(C)Nc1c([N+](=O)[O-])cc(C(C)(C)C)cc1[N+](=O)[O-] (stereo unspecified)
inactive: Potency [1] | Potency [6] | Potency [5] | Potency [3] | Potency [4]
active: Potency [7] 24.3 µM

c1ccc2c(c1)cc1ccc3cccc4ccc2c1c34
active: Potency [6] 6.99 µM | Potency [7] 5.55 µM
inactive: Potency [1] | Potency [5] | Potency [4]

C[C@@H]1CC2=CC(=O)CC[C@@H]2[C@H]2CC[C@@]3(C)[C@@H](CC[C@]3(C)O)[C@@H]21
inactive: Potency [1] | Potency [6] | Potency [5] | Potency [3] | Potency [4]

CC#C[C@]1(O)CC[C@H]2[C@@H]3C[C@H](C)C4=CC(=O)CC[C@]4(C)[C@H]3CC[C@@]21C
inactive: Potency [1] | Potency [6] | Potency [5] | Potency [3] | Potency [4]
active: Potency [7] 23.7 µM

CC(C)=CC1C(C(=O)OC(C#N)c2cccc(Oc3ccccc3)c2)C1(C)C (stereo unspecified)
inactive: Potency [1] | Potency [6] | Potency [5] | Potency [3] | Potency [4]

O=C(N[C@@H]1N=C(c2ccccc2F)c2cccc3c2N(CC3)C1=O)c1cc2ccccc2[nH]1
active: Potency [7] 10.6 µM
inactive: Potency [1] | Potency [2] | Potency [5] | Potency [3] | Potency [4]

CCOC(=O)CCN(SN(C)C(=O)Oc1cccc2c1OC(C)(C)C2)C(C)C
active: Potency [4] 0.252 µM
inactive: Potency [1] | Potency [6] | Potency [5] | Potency [3]

CNC(=O)Oc1cc(C)cc(C(C)C)c1
active: Potency [4] 0.633 µM
inactive: Potency [1] | Potency [6] | Potency [5] | Potency [3]

Oc1ccc(Cl)c(Cl)c1
active: Potency [7] 60.2 µM
inactive: Potency [1] | Potency [6] | Potency [5] | Potency [3] | Potency [4]

CC[C@]1(O)CC[C@H]2[C@@H]3CCC4=CCCC[C@@H]4[C@H]3CC[C@@]21C
inactive: Potency [1] | Potency [5] | Potency [3] | Potency [9] | Potency [4]
active: Potency [7] 23.7 µM | Potency [8] 14.1 µM | Potency [10] 8.91 µM

COC(=O)c1cc(Oc2ccc(Cl)cc2Cl)ccc1[N+](=O)[O-]
inactive: Potency [1] | Potency [6] | Potency [5] | Potency [3] | Potency [4]

C[C@]12CC[C@H]3[C@@H](CCC4=CC(=O)CC[C@@H]43)[C@@H]1CC[C@@H]2OC(=O)CCc1ccco1
inactive: Potency [1] | Potency [6] | Potency [3] | Potency [4]

CCO/N=C(\CC)C1=C(O)CC(c2c(C)cc(C)cc2C)CC1=O (stereo unspecified)
active: Potency [7] 30.6 µM
inactive: Potency [1] | Potency [6] | Potency [5] | Potency [3] | Potency [4]

C1=CCC=C1
inactive: Potency [1] | Potency [5] | Potency [3]

CCCC[N+]1(C)CCCC1 (tested in a mixture with another compound)
inactive: Potency [6] | Potency [5]
active: Potency [2] 61.9 µM

CCCN
inactive: Potency [1] | Potency [6] | Potency [5] | Potency [3] | Potency [4]

Fc1ccc(C(OCCN2CCN(CCCc3ccccc3)CC2)c2ccc(F)cc2)cc1
active: Potency [1] 16.8 µM | Potency [2] 11.9 µM | Potency [5] 23.7 µM | Potency [3] 23.7 µM
inactive: Potency [7] | Potency [4]

CN=C=O
inactive: Potency [1] | Potency [6] | Potency [5] | Potency [3] | Potency [4]

N#Cc1c2ccccc2cc2ccccc12
active: Potency [7] 27.3 µM
inactive: Potency [1] | Potency [6] | Potency [5] | Potency [4]

COP(=S)(OC)Oc1ccc([N+](=O)[O-])c(C)c1
inactive: Potency [1] | Potency [6] | Potency [5] | Potency [3] | Potency [7]
active: Potency [4] 35.6 µM

Clc1c(Cl)c(Cl)c(Cl)c(Cl)c1Cl
inactive: activity change, negative = cytotoxicity [1] 0.664% [at 8.39 µM] | caspase activation [6] -1.49% [at 8.39 µM] | caspase-3/7 activation [5] 0.528% [at 8.39 µM] | activity change, negative = cytotoxicity [3] -1.11% [at 8.39 µM] | activity, negative = inhibition [4] -1.38% [at 10.5 µM]

CCCCN(CCCC)C(=S)[S-].CCCCN(CCCC)C(=S)[S-].[Ni+2]
inactive: Potency [1] | Potency [6] | Potency [5] | Potency [7] | Potency [4]

CC(=O)C(Cl)C(=O)N(C)C (stereo unspecified)
inactive: Potency [1] | Potency [6] | Potency [5] | Potency [3] | Potency [4]

[O]=[Cr](=[O])([OH])[O][Cr](=[O])(=[O])[OH]
active: Potency [1] 8.71 µM and 6.1 µM | Potency [6] 9.78 µM and 13.7 µM | Potency [3] 5.5 µM and 4.85 µM
inactive: Potency [5] | max activation [8] -13.2% and 6.2% | Potency [9] | Potency [10] | Potency [4]

ClC1=C(Cl)[C@]2(Cl)[C@H]3[C@H]([C@@H]4C=C[C@H]3C4)[C@@]1(Cl)C2(Cl)Cl
inactive: Potency [1] | Potency [6] | Potency [3] | Potency [4]

[C-]1=CC=CC1.[Cl][Zr+2][Cl].c1cc[cH-]c1
inactive: Potency [1] | Potency [5] | Potency [3]

CC(=O)[O][Pb]([c]1ccccc1)([c]1ccccc1)[c]1ccccc1
active: Potency [1] 4.33 µM | Potency [6] 2.43 µM | Potency [5] 0.486 µM | Potency [3] 10.9 µM
inactive: Potency [4]

O.O.O.O.O.O.O.O=S(=O)([O-])[O-].[Co+2]
inactive: Potency [6] | Potency [2] | Potency [5] | Potency [3]

O=S(=O)(NS(=O)(=O)C(F)(F)F)C(F)(F)F
inactive: Potency [6] | Potency [5] | Potency [3] | Potency [4]
active: Potency [1] 60.9 µM

From PubChem BioAssay (Tox21)
